Test results: PubChem BioAssay (EPA / NIEHS)
Active and inactive are the calls of the source. How the source made its calls: active means hit-call score of the fitted dose curve at least 0.9, where 1 is the maximum; inactive means score below 0.9.

How the values were obtained:
[1] = CCTE_Padilla_ZF_Score.Spine: CCTE's 144 Hour Post-fertilization zebrafish Assay Score for Spine Malformation, Padilla Lab (AID 2284407)
In short: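 Spine malformation scored at 6 dpf by two independent blinded observers under stereomicroscope, after static sealed exposure from 6–8 hpf at 26C in Hanks' solution with rinse on 5 dpf. Positive-direction fit against DMSO control.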

[2] = CCTE_Padilla_ZF_Score.Swim_bladder: CCTE's 144 Hour Post-fertilization zebrafish Assay Score for Swim Bladder Malformation, Padilla Lab (AID 2284408)
In short: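 Swim bladder inflation scored at 6 dpf by two blinded observers under a stereo microscope. Exposure ran from 6–8 hpf in sealed wells of 10% Hanks' at 26C, with rinsing at 5 dpf; DMSO served as baseline.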

[3] = CCTE_Padilla_ZF_Score.Position: CCTE's 144 Hour Post-fertilization zebrafish Assay Score for Position, Padilla Lab (AID 2284409)
In short: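 Wild-type zebrafish embryos (with chorions) exposed singly from 6–8 hpf in sealed wells of Hanks' solution at 26C, rinsed at 5 dpf. At 6 dpf, blinded assessors scored abnormal water-column position by brightfield stereomicroscopy, relative to DMSO.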

[4] = CCTE_Padilla_ZF_Score.Living: CCTE's 144 Hour Post-fertilization zebrafish Assay Score for Viability, Padilla Lab (AID 2284410);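 further: larval death at 6 dpf judged by absent heartbeat or coagulation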
In short: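 Mortality at 6 dpf, judged as absent heartbeat or coagulation by two blinded observers, after sealed static exposure beginning at 6–8 hpf at 26C. Larvae were rinsed free of chemical at 5 dpf, and activity was fitted relative to DMSO.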

[5] = CCTE_Padilla_ZF_Score.General: CCTE's 144 Hour Post-fertilization zebrafish Assay Score for General Malformation, Padilla Lab (AID 2284411)
In short: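 Malformation, death and hatching were scored at 6 dpf by two blinded observers under a stereo microscope. Embryos were dosed singly from 6-8 hpf in sealed plates of 10% Hanks' at 26C and rinsed on 5 dpf; DMSO baseline.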

[6] = CCTE_Padilla_ZF_Score.Blood_pooling: CCTE's 144 Hour Post-fertilization zebrafish Assay Score for Blood Pooling, Padilla Lab (AID 2284415)
In short: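 Blood pooling was scored at 6 dpf under a stereo microscope by two blinded assessors, fitted upward against DMSO. Single embryos were dosed at 6–8 hpf in 10% Hanks', kept sealed at 26C (14:10 h cycle) and rinsed at 5 dpf.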

[7] = CCTE_Padilla_ZF_Score.Any: CCTE's 144 Hour Post-fertilization zebrafish Assay Score for Any Mortality or Malformation, Padilla Lab (AID 2284416)
In short: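 Wild-type zebrafish embryos with chorions, one per well in 10% Hanks' from 6–8 hpf, dosed in sealed plates at 26 C, 14:10 h light:dark; rinsed at 5 dpf; blinded scoring at 6 dpf for death or malformation, versus DMSO.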

[8] = CCTE_Padilla_ZF_Score.Tail: CCTE's 144 Hour Post-fertilization zebrafish Assay Score for Tail Malformation, Padilla Lab (AID 2284414)
In short: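 Tail malformations were scored at 6 dpf by two blinded assessors under a stereo microscope. Chorionated embryos had been exposed from 6-8 hpf in sealed wells of 10% Hanks' at 26 C, then rinsed free of chemical at 5 dpf.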

| Compound | outcome [1] | outcome [2] | outcome [3] | outcome [4] | outcome [5] | outcome [6] | outcome [7] | AC50 [5] | outcome [8] | AC50 [7] | AC50 [2] | AC50 [1] | AC50 [3] | AC50 [4] |
| --- | --- | --- | --- | --- | --- | --- | --- | --- | --- | --- | --- | --- | --- | --- |
| NC(=O)C(F)(F)C(F)(F)C(F)(F)F | inactive | inactive | inactive | inactive | inactive | inactive | inactive |  |  |  |  |  |  |  |
| O=C(Cl)C(F)(F)C(F)(F)C(F)(F)C(F)(F)C(F)(F)C(F)(F)F | inactive | inactive | inactive | inactive |  | inactive |  | 76.8 µM (active) | inactive | 76.8 µM (active) |  |  |  |  |
| OCCCC(F)(F)C(F)(F)C(F)(F)C(F)(F)C(F)(F)C(F)(F)C(F)(F)C(F)(F)F | inactive | inactive | inactive | inactive | inactive | inactive | inactive |  |  |  |  |  |  |  |
| O=S(=O)(O)CCC(F)(F)C(F)(F)C(F)(F)C(F)(F)C(F)(F)C(F)(F)C(F)(F)C(F)(F)F | inactive | inactive | inactive | inactive | inactive | inactive | inactive |  |  |  |  |  |  |  |
| C=C(C)C(=O)OCC(F)(F)C(F)(F)C(F)(F)C(F)F | inactive | inactive | inactive | inactive | inactive | inactive |  |  |  | 30 µM (active) |  |  |  |  |
| O=C(O)C(F)(F)C(F)(F)C(F)(F)OC(F)(C(F)(F)F)C(F)(F)F | inactive | inactive | inactive | inactive | inactive | inactive | inactive |  |  |  |  |  |  |  |
| CCOC(=O)CC(=O)C(F)(F)C(F)(F)F | inactive | inactive | inactive | inactive | inactive | inactive | inactive |  |  |  |  |  |  |  |
| CNS(=O)(=O)C(F)(F)C(F)(F)C(F)(F)C(F)(F)C(F)(F)C(F)(F)C(F)(F)C(F)(F)F | inactive |  | inactive | inactive |  | inactive |  | 0.737 µM (active) | inactive | 0.778 µM (active) | 0.606 µM (active) |  |  |  |
| FC(F)(F)C(F)(F)C(F)(F)C(F)(F)C(F)(F)C(F)(F)C(F)(F)CCI | inactive | inactive | inactive | inactive | inactive | inactive | inactive |  |  |  |  |  |  |  |
| COC(F)(C(F)F)C(F)(F)F (stereo not drawn) | inactive | inactive | inactive | inactive | inactive | inactive | inactive |  |  |  |  |  |  |  |
| O=S(=O)(Cl)C(F)(F)C(F)(F)C(F)(F)C(F)(F)C(F)(F)C(F)(F)C(F)(F)C(F)(F)F |  |  |  |  | inactive | inactive |  |  |  | 12.1 µM (active) | 12.1 µM (active) | 88.8 µM (active) | 81.7 µM (active) | 88.8 µM (active) |
| O=C(O)CCC(F)(F)C(F)(F)C(F)(F)C(F)(F)C(F)(F)C(F)(F)C(F)(F)F | inactive | inactive | inactive | inactive | inactive | inactive | inactive |  |  |  |  |  |  |  |
| C=CC(=O)OCC(F)(F)C(F)(F)C(F)(F)COC(=O)C=C | inactive | inactive | inactive |  | inactive | inactive |  |  |  | 8.95 µM (active) |  |  |  | 10 µM (active) |
